Measurements: PubChem BioAssay

Assays:
[1] = tested on: Botulinum neurotoxin type F light chain protease (Clostridium botulinum); assay: Clostridium botulinum type F light chain protease inhibitors, microsphere substrate cleavage, validation (AID 588459); details: multiplex microsphere protease substrate cleavage assay, flow cytometry; at 10 µM; stronger effect = higher value
[2] = target: Botulinum neurotoxin type A (Clostridium botulinum) (UniProt P0DPI0); assay: BoNT/A light chain protease inhibitors, biochemical, multiplex microsphere flow cytometry, validation set (AID 588460); details: at 10 µM, stronger effect = higher value
[3] = target: Lethal factor (Bacillus anthracis) (UniProt P15917); assay: Bacillus anthracis lethal factor inhibition, microsphere flow cytometry protease assay, validation at 10 µM (AID 588461); details: multiplex microsphere protease cleavage assay, stronger effect = higher value

Measured: inhibition

Chain of Lethal factor (Bacillus anthracis) (P15917 whole entry, looked up): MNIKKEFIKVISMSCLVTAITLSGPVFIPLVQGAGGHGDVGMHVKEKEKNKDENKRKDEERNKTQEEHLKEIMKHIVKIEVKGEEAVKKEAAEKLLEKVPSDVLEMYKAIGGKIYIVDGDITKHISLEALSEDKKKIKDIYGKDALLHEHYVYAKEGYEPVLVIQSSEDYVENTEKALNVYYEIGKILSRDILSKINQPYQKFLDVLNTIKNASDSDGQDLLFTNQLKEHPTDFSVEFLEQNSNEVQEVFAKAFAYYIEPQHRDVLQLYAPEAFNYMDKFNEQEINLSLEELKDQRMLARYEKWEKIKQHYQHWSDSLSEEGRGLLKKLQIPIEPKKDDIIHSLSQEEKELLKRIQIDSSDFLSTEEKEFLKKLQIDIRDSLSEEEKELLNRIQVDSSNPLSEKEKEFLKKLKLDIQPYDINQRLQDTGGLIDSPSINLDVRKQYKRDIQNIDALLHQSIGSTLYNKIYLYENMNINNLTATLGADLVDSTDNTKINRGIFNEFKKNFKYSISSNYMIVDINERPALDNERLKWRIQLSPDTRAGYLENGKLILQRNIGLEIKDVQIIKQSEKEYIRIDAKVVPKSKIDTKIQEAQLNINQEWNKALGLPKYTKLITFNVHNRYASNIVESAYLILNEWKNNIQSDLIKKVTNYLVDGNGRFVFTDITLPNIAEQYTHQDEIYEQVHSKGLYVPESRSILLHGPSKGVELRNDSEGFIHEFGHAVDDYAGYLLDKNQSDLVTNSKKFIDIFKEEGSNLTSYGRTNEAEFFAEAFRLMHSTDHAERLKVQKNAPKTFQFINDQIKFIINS
Chain of Botulinum neurotoxin type A (Clostridium botulinum) (P0DPI0 whole entry, looked up): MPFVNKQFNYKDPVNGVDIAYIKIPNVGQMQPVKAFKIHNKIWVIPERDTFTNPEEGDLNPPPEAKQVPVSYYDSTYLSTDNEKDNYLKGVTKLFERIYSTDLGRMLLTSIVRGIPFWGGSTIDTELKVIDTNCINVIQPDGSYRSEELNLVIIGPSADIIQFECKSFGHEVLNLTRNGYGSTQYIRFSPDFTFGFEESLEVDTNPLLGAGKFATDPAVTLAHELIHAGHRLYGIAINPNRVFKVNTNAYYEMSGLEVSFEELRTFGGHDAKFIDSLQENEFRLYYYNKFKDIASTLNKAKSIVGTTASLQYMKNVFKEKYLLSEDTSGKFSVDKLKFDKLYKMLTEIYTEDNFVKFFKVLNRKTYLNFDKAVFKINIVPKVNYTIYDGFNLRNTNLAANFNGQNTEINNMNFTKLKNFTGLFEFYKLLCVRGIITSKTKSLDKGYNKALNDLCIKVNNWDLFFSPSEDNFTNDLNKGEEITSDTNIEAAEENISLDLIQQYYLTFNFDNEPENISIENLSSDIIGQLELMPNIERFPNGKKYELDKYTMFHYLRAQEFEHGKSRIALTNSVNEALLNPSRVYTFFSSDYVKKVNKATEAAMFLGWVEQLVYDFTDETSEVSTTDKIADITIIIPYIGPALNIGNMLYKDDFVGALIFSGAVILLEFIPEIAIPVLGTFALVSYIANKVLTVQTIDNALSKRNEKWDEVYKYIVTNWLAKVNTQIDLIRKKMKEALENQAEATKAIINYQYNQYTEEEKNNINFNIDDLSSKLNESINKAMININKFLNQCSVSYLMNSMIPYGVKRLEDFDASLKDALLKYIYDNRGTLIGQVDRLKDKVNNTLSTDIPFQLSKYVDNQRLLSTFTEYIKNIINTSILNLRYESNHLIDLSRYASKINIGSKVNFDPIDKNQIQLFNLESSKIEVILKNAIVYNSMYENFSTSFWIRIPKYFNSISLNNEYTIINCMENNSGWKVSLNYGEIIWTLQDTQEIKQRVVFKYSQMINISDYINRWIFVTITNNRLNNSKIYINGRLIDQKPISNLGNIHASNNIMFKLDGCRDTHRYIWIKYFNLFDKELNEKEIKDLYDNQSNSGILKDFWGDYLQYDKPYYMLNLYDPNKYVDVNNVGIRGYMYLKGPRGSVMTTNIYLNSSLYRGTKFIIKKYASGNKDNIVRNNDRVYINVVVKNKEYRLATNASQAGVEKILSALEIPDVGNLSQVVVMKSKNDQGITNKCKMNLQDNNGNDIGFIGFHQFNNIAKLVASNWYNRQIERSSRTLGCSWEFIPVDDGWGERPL

O=C(Oc1ccccc1)Oc1ccc2c(c1)oc(=O)c1ccccc12
inactive: [1] -1.6% | [2] -0.4% | [3] 0.9%

CCOC(=O)N1c2ccccc2C=CC1OCC (stereo unspecified)
inactive: [1] -1.1% | [2] -0.5% | [3] 3.6%

O=C(NCCN1CCCCC1)c1c(O)c2ccccc2[nH]c1=O
inactive: [1] 3.5% | [2] 0.4% | [3] -3.9%

OC(CCN1CCCCC1)(c1ccccc1)c1ccccc1
inactive: [1] 0.9% | [2] 0.5% | [3] -0.2%

Cc1ccc2nc(C)c3c(c2c1)OC(C(C)(Cl)Br)C3 (stereo unspecified)
inactive: [1] -0.4% | [2] -0.5% | [3] 3.2%

O=C(O)c1cnccn1
inactive: [1] -5.5% | [2] -1.6% | [3] -1.5%

O=C(Nc1ccccc1C(=O)N1CCCCCC1)c1ccccc1Cl
inactive: [1] -2.3% | [2] 0% | [3] -1.1%
